Activity calls are given as the source filed them. How the source made its calls: active means hit-call score of the fitted dose curve at least 0.9, where 1 is the maximum; inactive means score below 0.9.
How the values were obtained:
[1] = ATG_E_Box_CIS: Attagene CIS-FACTORIAL HepG2 Assay for human Enhancer Box (E-box) (AID 2282936); settings: HepG2 E-box cis-reporter transcription, actives raise or lower the signal
Method in brief: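 Transiently transfected HepG2, endogenous TF-driven reporters, 24 h dosing. Readout: RT-PCR plus capillary electrophoresis of fluorescent reporter fragments. Gain or loss of signal fitted bidirectionally against DMSO baseline.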

[2] = ATG_M_61_CIS: Attagene CIS-FACTORIAL HepG2 Assay for M61 Transcription Factor (Internal Marker) (AID 2282937); settings: HepG2 Attagene CIS-FACTORIAL M61 internal marker reporter; actives raise or lower the signal
Method in brief: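 Human liver HepG2, transient MRTU transfection (cis promoter elements), 24 h compound. Total RNA → oligo(dT) RT → PCR → FAM label → HpaI → CE. Internal background marker; bidirectional fitting, DMSO = baseline.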

[3] = ATG_EGR_CIS: Attagene CIS-FACTORIAL HepG2 Assay for human Early Growth Response 1 (EGR1) (AID 2282938); settings: HepG2 Attagene CIS-FACTORIAL EGR reporter mRNA; actives raise or lower the signal
Method in brief: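 Transient transfection of human HepG2 with multiple cis-regulated reporter units, chemical exposure 24 h, total RNA isolated. Reverse transcription, PCR, fluorescent labelling and capillary electrophoresis quantify reporter transcripts; activity fitted bidirectionally against DMSO.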

[4] = ATG_M_19_CIS: Attagene CIS-FACTORIAL HepG2 Assay for M19 Transcription Factor (Internal Marker) (AID 2282939); settings: HepG2 Attagene CIS-FACTORIAL M19 internal marker reporter; actives raise or lower the signal
Method in brief: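 HepG2 cells transiently transfected with cis-regulated multiple reporter transcription units were dosed for 24 h; reporter mRNA was quantified by RT-PCR, 6-FAM primer-extension labelling, HpaI digestion and capillary electrophoresis, with bidirectional fitting against DMSO baseline.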

[5] = ATG_Ets_CIS: Attagene CIS-FACTORIAL HepG2 Assay for human Erythroblast Transformation Specific (ETS) (AID 2282941); settings: HepG2 ETS cis-reporter transcription, actives raise or lower the signal
Method in brief: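 Cis-regulated reporter mRNA induction in HepG2 (transient transfection), 24 h exposure, RT-PCR plus capillary electrophoresis detection; DMSO serves as negative control and baseline.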

[6] = target: Hepatocyte nuclear factor 3-beta (Homo sapiens) (UniProt Q9Y261); assay: ATG_FoxA2_CIS: Attagene CIS-FACTORIAL HepG2 Assay for human Forkhead box A2 (FOXA2) (AID 2282942); settings: HepG2 cis-reporter transcription factor activity, 24 h; actives raise or lower the signal
Method in brief: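 Transient MRTU transfection of HepG2 liver cells; 24 h treatment; total RNA → oligo(dT) RT → PCR → FAM primer extension → HpaI cut → CE. Bidirectional fit vs DMSO.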

[7] = ATG_FoxO_CIS: Attagene CIS-FACTORIAL HepG2 Assay for human Forkhead box O (FoxO) (AID 2282943); settings: HepG2 Attagene cis-reporter, FoxO element, mRNA; actives raise or lower the signal
Method in brief: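 Read-out: fluorescence of 6-FAM-labelled reporter cDNA fragments resolved by capillary electrophoresis. Transiently transfected HepG2 cells were dosed for 24 h; activity fitted in both directions relative to DMSO controls.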

[8] = ATG_GATA_CIS: Attagene CIS-FACTORIAL HepG2 Assay for human GATA Binding Protein (AID 2282944); settings: HepG2 GATA cis-element reporter, Attagene multiplex mRNA; actives raise or lower the signal
Method in brief: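 HepG2 cells transiently transfected with multiplexed cis-element reporter units reflecting endogenous transcription factor activity; reporter mRNA measured after 24 h dosing by RT-PCR, 6-FAM labeling, HpaI digestion and capillary electrophoresis. Bidirectional fitting versus DMSO baseline.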

[9] = ATG_GLI_CIS: Attagene CIS-FACTORIAL HepG2 Assay for human Zinc Finger Protein GLI1 (AID 2282945); settings: HepG2, Attagene cis-factorial reporter mRNA, GLI element; actives raise or lower the signal
Method in brief: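 Transiently transfected HepG2 cells report endogenous transcription factor activity via cis-element-driven reporter units. After 24 h compound exposure, reporter mRNA was measured by RT-PCR with capillary electrophoresis; bidirectional fitting against DMSO baseline.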

[10] = ATG_GRE_CIS: Attagene CIS-FACTORIAL HepG2 Assay for human Glucocorticoid Response Elements (GRE) (AID 2282947); settings: HepG2 GRE cis-reporter, Attagene multiplex mRNA; actives raise or lower the signal
Method in brief: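 Read-out: fluorescent reporter-transcript fragments separated by capillary electrophoresis after RT-PCR. Transiently transfected HepG2 cells carrying cis-element-driven reporter units were dosed for 24 h; gain or loss of signal fitted against DMSO control.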

[11] = ATG_ISRE_CIS: Attagene CIS-FACTORIAL HepG2 Assay for human Interferon Regulatory Factor 1 (IRF1) binding to an Interferon-Stimulated Response Element (ISRE) (AID 2282948); settings: HepG2 ISRE cis-reporter (Attagene), mRNA transcription readout; actives raise or lower the signal
Method in brief: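 Multiplexed mRNA reporter readout in human liver HepG2 cells: cis-element-driven reporters transfected, compound added for 24 h, transcripts amplified, fluorescently labelled and sized by capillary electrophoresis; curve fitting bidirectional against DMSO.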

[12] = ATG_M_32_CIS: Attagene CIS-FACTORIAL HepG2 Assay for M32 Transcription Factor (Internal Marker) (AID 2282949); settings: HepG2 Attagene cis-factorial M32 reporter, mRNA; actives raise or lower the signal;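 further: background control marker of the multiplexed CIS panel rather than a real target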
Method in brief: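 Transient MRTU transfection of HepG2; 24 h compound treatment; TriZol RNA, oligo(dT) RT, reporter PCR, 6-FAM primer extension, HpaI cut, CE. Gain/loss of signal vs DMSO.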

[13] = ATG_M_06_CIS: Attagene CIS-FACTORIAL HepG2 Assay for M06 Transcription Factor (Internal Marker) (AID 2282950); settings: HepG2 Attagene CIS-FACTORIAL M06 internal marker reporter; actives raise or lower the signal
Method in brief: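 HepG2 cells transiently transfected with cis-regulated multiple reporter transcription units were exposed to chemical for 24 h; reporter mRNA was quantified by RT-PCR, 6-FAM primer labelling, HpaI digestion and capillary electrophoresis, fitted bidirectionally against DMSO.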

[14] = target: Hypoxia-inducible factor 1-alpha (Homo sapiens) (UniProt Q16665); assay: ATG_HIF1a_CIS: Attagene CIS-FACTORIAL HepG2 Assay for human Hypoxia Inducible Factor 1 (HIF1A) (AID 2282951); settings: HepG2 Attagene cis-factorial HIF1a reporter transcription; actives raise or lower the signal
Method in brief: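 Transient MRTU transfection of human HepG2 liver cells, 24 h compound treatment, then total RNA isolation, oligo(dT) reverse transcription, PCR amplification, fluorescent labelling and capillary electrophoresis of reporter fragments. Gain or loss relative to DMSO.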

[15] = target: Hepatocyte nuclear factor 6 (Homo sapiens) (UniProt Q9UBC0); assay: ATG_HNF6_CIS: Attagene CIS-FACTORIAL HepG2 Assay for human Hepatocyte Nuclear Factor 6 (HNF6) (AID 2282952); settings: HepG2 Attagene cis-factorial HNF6 reporter transcription; actives raise or lower the signal
Method in brief: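 Twenty-four-hour chemical treatment of reporter-transfected HepG2 cells precedes RNA isolation, DNase-treated reverse transcription and PCR of reporter sequences. Labelled fragments are sized by capillary electrophoresis and fitted bidirectionally versus DMSO.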

[16] = target: Heat shock factor protein 1 (Homo sapiens) (UniProt Q00613); assay: ATG_HSE_CIS: Attagene CIS-FACTORIAL HepG2 Assay for human Heat Shock Transcription Factor 1 (HSE) (AID 2282953); settings: HepG2 HSE cis-reporter, Attagene RNA transcription; actives raise or lower the signal
Method in brief: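 HepG2 cells transiently transfected with multiple reporter transcription units under cis-regulatory promoter control, measuring endogenous transcription factor activity. After 24 h chemical exposure, reporter mRNA quantified by RT-PCR, fluorescent labelling, HpaI digestion and capillary electrophoresis; bidirectional fit versus DMSO.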

[17] = ATG_MRE_CIS: Attagene CIS-FACTORIAL HepG2 Assay for human Metal Responsive Element (MRE) (AID 2282954); settings: HepG2 MRE cis-reporter transcription, Attagene multiplex; actives raise or lower the signal
Method in brief: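 RT-PCR/capillary electrophoresis readout of reporter mRNA, 24 h post-dosing, in HepG2 cells transfected with multiplexed cis-regulated reporter constructs. Gain or loss of signal fitted bidirectionally against DMSO baseline.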

[18] = ATG_PBREM_CIS: Attagene CIS-FACTORIAL HepG2 Assay for human Phenobarbital-responsive Enhancer Module (PBREM) (AID 2282955); settings: HepG2 PBREM cis-reporter, Attagene multiplexed transcription; actives raise or lower the signal
Method in brief: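 Endogenous transcription factors in human liver HepG2 cells drive a PBREM cis-element reporter, whose transcript level after 24 h treatment is quantified by RT-PCR with capillary electrophoresis; activity fitted in both directions against DMSO.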

[19] = target: Paired box protein Pax-6 (Homo sapiens) (UniProt P26367); assay: ATG_Pax6_CIS: Attagene CIS-FACTORIAL HepG2 Assay for human Paired Box 6 (PAX6) (AID 2282956); settings: HepG2 CIS-FACTORIAL PAX6 reporter transcription, RNA readout; actives raise or lower the signal
Method in brief: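 Fluorescent RT-PCR products separated by capillary electrophoresis report PAX6-linked promoter mRNA in HepG2 cells 24 h post-dose. Curves fitted bidirectionally, DMSO as negative control.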

Measured: AC50

Sequence of Hepatocyte nuclear factor 3-beta (Homo sapiens) (Q9Y261 whole entry, looked up): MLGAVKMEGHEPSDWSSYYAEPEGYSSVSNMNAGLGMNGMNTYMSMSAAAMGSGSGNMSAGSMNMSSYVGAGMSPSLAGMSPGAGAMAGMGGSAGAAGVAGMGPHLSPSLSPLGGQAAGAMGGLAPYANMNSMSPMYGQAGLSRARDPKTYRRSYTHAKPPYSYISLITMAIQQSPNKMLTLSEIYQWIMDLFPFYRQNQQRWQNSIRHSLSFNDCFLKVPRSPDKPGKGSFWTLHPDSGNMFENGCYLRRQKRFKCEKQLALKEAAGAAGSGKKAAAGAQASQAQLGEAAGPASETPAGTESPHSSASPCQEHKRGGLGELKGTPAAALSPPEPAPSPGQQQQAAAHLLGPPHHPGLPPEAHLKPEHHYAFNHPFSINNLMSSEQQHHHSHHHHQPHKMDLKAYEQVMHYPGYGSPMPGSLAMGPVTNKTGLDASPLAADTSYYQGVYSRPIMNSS
Sequence of Heat shock factor protein 1 (Homo sapiens) (Q00613 whole entry, looked up): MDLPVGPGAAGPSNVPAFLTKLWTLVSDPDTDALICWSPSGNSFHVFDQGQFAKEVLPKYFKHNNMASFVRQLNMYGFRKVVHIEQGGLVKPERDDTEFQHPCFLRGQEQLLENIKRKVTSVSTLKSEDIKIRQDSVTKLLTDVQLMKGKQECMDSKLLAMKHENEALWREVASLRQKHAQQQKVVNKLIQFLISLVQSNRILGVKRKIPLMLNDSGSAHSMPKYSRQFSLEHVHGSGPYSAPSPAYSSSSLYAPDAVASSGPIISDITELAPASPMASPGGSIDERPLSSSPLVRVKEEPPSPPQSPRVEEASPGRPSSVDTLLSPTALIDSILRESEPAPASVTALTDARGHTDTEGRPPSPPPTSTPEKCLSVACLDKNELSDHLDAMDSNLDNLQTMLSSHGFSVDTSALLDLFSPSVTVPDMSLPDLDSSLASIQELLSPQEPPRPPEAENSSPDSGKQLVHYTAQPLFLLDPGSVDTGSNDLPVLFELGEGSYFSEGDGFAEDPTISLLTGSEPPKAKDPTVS
Sequence of Hepatocyte nuclear factor 6 (Homo sapiens) (Q9UBC0 whole entry, looked up, the tested form may be a part): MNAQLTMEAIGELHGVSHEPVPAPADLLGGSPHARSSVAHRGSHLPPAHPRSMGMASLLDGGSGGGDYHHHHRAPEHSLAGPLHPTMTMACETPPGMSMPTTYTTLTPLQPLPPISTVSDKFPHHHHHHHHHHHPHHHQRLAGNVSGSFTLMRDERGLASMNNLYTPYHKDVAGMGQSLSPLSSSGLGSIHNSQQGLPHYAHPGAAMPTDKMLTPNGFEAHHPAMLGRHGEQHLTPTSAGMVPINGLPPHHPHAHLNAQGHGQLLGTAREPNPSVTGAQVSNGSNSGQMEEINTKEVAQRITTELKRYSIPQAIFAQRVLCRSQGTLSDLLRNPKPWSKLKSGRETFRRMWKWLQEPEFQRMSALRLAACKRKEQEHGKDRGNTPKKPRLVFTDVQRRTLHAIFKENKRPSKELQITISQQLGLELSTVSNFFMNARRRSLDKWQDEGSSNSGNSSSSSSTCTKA
Sequence of Hypoxia-inducible factor 1-alpha (Homo sapiens) (Q16665 whole entry, looked up, the tested form may be a part): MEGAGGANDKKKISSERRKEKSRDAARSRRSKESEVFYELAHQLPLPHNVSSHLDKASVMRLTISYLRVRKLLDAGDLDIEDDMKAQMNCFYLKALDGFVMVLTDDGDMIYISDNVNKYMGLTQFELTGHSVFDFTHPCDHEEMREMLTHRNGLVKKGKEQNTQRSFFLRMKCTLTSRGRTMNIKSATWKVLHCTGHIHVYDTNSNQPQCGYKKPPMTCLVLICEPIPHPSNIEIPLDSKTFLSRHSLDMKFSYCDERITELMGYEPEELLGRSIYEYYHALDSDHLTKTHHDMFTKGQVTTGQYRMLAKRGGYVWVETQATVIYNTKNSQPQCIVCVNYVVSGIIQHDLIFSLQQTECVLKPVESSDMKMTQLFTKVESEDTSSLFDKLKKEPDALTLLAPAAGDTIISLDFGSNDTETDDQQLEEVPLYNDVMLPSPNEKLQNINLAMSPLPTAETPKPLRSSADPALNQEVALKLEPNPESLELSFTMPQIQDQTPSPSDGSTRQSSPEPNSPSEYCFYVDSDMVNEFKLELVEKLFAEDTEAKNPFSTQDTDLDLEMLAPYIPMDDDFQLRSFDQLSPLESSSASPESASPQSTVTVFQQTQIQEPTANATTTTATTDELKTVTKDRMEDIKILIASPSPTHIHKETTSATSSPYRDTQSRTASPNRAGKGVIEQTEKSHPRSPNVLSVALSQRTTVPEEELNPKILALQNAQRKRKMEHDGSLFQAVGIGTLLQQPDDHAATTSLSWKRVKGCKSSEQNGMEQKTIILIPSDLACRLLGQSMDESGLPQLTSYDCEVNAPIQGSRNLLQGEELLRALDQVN
Sequence of Paired box protein Pax-6 (Homo sapiens) (P26367 whole entry, looked up): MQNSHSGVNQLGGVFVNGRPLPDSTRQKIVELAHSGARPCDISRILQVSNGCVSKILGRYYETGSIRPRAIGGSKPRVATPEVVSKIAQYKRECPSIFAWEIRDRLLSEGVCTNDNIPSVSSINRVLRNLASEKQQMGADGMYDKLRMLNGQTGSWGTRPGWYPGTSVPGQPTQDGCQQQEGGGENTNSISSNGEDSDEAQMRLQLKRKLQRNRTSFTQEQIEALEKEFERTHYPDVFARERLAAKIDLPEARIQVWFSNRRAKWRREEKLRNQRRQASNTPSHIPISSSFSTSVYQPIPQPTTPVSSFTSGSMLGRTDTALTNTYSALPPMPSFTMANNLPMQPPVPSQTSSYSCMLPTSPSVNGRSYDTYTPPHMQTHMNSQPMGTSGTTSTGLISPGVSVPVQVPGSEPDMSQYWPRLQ

CNCc1ccc(NC(=O)c2c[nH]c3c2C(=O)CCC3)cc1
active: [11] 71.1 µM
inactive: all other assays above

CCOCCO
not listed: [12]
inactive: all other assays above

Nc1nc2ncc(CNc3ccc(C(=O)N[C@@H](CCC(=O)O)C(=O)O)cc3)nc2c(=O)[nH]1
not listed: [14]
inactive: all other assays above

NC(=O)NO
not listed: [14] | [16]
inactive: all other assays above

C1=CCCC=CCCC=CCC1
active: [1] 76.6 µM
inactive: all other assays above

O=C(OC[C@H]1O[C@@H](OC(=O)c2cc(O)c(O)c(OC(=O)c3cc(O)c(O)c(O)c3)c2)[C@H](OC(=O)c2cc(O)c(O)c(OC(=O)c3cc(O)c(O)c(O)c3)c2)[C@@H](OC(=O)c2cc(O)c(O)c(OC(=O)c3cc(O)c(O)c(O)c3)c2)[C@@H]1OC(=O)c1cc(O)c(O)c(OC(=O)c2cc(O)c(O)c(O)c2)c1)c1cc(O)c(O)c(OC(=O)c2cc(O)c(O)c(O)c2)c1
active: [14] 6.05 µM
inactive: all other assays above
